Screens deposited in PubChem by several laboratories.
M1 PAM parental: nonselective calcium activators in parental CHO-K1 cells, primary screen, counter-screen for M1 PAM project, cell-based, Fluo-8 calcium fluorescence, full deck, 1536-well | activation, % at 3 µM | ATP EC20; 0% at ATP EC20, 100% at ATP max | AID 602247, 2012 | 360,000 tested, 0.02% active;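 active = activation above the run cutoff, the mean activation of all test compounds plus 3 SD, cut at about 40% in these data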;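 note: peak over basal fluorescence ratio in a 140 s read after ATP addition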
CHO-K1 Ca antag: counter-screen for M1 antagonists: effect in parental CHO-K1 cells | 360,000 tested, 0.6% active | inhibition, % at 3 µM | AID 602250 | ATP-induced calcium, Fluo-8 fluorescence;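 active = inhibition above a per-plate cutoff, the plate's mean sample inhibition plus 3 SD, cut at about 24% in these data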;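 note: 0% = DMSO plus EC80 ATP and 100% = DMSO alone without ATP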
M1 ag parental: counter-screen for M1 agonists: effect in parental CHO-K1 cells; Fluo-8 calcium fluorescence; scaled to maximal ATP response, vehicle zero; activation, % at 3 µM; 360,000 tested, 0.48% active; in the data active = activation above about 15%;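 note: untransfected CHO-K1 host cells lacking M1 receptor as counterscreen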
NTR1 agonist: agonists of human NTR1, primary screen, imaging, U2OS cells, beta-arrestin-GFP, high content; Neurotensin receptor type 1 (Homo sapiens), P30989; NTR1-U2OS beta-arrestin-GFP spot imaging, agonist mode; activation, % at 20 µM; 330,000 tested, 0.17% active; AID 493036, 2011;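 active = activation at or above 40% of the spot to cytoplasm intensity ratio, with at least 20 cells analyzed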;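 note: 0% = DMSO without peptide and 100% = 100 nM NTR1 peptide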
ANO1 block: TMEM16A chloride channel inhibitors, primary screen, cell-based, HTS; HEK293 TMEM16A/YFP iodide influx fluorescence, ionomycin; 310,000 tested, 1.2% active; AID 588511, 2011; Anoctamin-1 (Mus musculus), Q8BHY3; normalized B-score (activity score, 25-100; higher = stronger inhibition) at 10 µM;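 active = ratio plate-corrected score three or more library SD toward inhibition, starting fluorescence score within five deviations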;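 note: score derived from kinetic fluorescence span divided by baseline fluorescence per well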
Target sequence (Q8BHY3 whole entry, looked up): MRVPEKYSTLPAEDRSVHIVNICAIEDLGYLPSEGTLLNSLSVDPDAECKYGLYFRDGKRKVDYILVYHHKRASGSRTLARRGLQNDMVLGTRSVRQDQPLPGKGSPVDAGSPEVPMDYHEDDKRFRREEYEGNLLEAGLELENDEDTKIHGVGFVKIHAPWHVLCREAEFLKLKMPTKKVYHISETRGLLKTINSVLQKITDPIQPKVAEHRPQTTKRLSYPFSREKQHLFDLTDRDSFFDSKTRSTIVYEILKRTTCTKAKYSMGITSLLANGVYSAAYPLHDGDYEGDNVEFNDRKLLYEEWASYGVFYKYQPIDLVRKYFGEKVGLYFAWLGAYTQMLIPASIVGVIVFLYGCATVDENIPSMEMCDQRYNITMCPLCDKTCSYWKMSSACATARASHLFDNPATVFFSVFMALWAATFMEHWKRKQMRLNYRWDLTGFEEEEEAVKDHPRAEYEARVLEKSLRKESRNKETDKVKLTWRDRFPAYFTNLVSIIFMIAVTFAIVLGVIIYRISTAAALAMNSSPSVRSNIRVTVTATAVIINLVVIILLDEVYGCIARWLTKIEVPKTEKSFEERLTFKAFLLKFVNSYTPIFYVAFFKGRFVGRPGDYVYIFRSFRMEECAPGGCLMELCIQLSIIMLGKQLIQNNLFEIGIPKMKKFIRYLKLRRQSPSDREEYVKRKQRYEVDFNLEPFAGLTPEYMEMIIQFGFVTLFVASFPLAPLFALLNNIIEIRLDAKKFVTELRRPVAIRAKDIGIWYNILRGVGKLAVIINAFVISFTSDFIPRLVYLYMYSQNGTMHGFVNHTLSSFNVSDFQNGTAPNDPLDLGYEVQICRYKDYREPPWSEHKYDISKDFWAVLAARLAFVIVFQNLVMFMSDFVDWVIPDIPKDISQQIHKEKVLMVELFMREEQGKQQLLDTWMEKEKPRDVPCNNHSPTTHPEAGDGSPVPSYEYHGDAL
TMEM16A act: TMEM16A chloride channel activators or potentiators, primary screen, cell-based, HTS. HEK293 TMEM16A/YFP-H148Q/I152L, iodide quench fluorescence; stronger effect = lower value. 340,000 tested, 0.3% active. Anoctamin-1 (Mus musculus), Q8BHY3. B-score at 10 µM;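 active = fluorescence-ratio B-score plate-corrected deviation score at least 3 library SD below zero, with starting fluorescence score within 5 deviations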;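 note: channel opened by trigger with iodide after compound preincubation; score built on the fluorescence ratio of max minus min over baseline; more negative score means more quench and so TMEM16A activation or potentiation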
TMEM16A reconf: TMEM16A chloride channel inhibitors, confirmation, cell-based, re-confirmation; shares compounds with ANO1 block; AID 652189, 2013; 2,300 tested, 39% active; HEK293 TMEM16A/YFP-H148Q, iodide quench fluorescence; ionomycin added to raise cell calcium; inhibition, % at 10 µM;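 active = mean duplicate percent inhibition, scaled so buffer wells are 0 and the reference blocker 100, over three buffer SD above buffer mean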
HEK293 Ca mobil: calcium mobilization in TMEM16A/YFP HEK293 cells, confirmation, counter-screen for TMEM16A inhibitor project; 2,300 tested, 2% active; Fluo4 calcium mobilization; AID 652231, 2013; calcium response (% of ionomycin), % at 10 µM; shares compounds with ANO1 block;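 active = duplicate-averaged calcium signal over 20% of the ionomycin maximum, relative to buffer baseline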;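 note: each well's signal is peak minus trough fluorescence divided by its pre-addition baseline; 0% = buffer wells and 100% = ionomycin wells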
Parental YFP cnt: iodide YFP quench changes in parental YFP-HEK293, counter-screen for TMEM16A inhibitor project, cell-based | shares compounds with ANO1 block | ionomycin | YFP ratio F(max-min)/F0 at 10 µM | 2,300 tested, under 10 active;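 active = yellow fluorescent protein signal ratio exceeding the buffer control mean by over 5 SD of those controls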;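 note: ratio is mean of duplicate wells from kinetic YFP trace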
ClC-1 rat inh: ClC-1 chloride channel inhibition, selectivity assay for TMEM16A inhibitor project, cell-based, voltage-dependent ClC-1. ratio percent, % at 10 µM. AID 652236, 2013. 2,300 tested, under 10 active. CHO ClC-1-YFP, iodide influx fluorescence quench; iodide control reads 0, buffer control 100. shares compounds with ANO1 block;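 active = duplicate-mean ratio percent above the mean of iodide-only control wells, which defines zero, plus 5 of their SD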;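 note: higher percent means stronger block of ClC-1 iodide influx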
Active calls of the source: *; i = inactive; . = not tested or not shown. Only some compounds are listed: those with a hit (about 2.2% of all), similar ones and a draw of the others.

SMILES	M1 PAM parental	CHO-K1 Ca antag	M1 ag parental	NTR1 agonist	ANO1 block	TMEM16A act	TMEM16A reconf	HEK293 Ca mobil	Parental YFP cnt	ClC-1 rat inh
CCc1ccc([C@@H]2CC=C(C(=O)O)[C@H](c3ccc(F)cc3)N2S(=O)(=O)c2ccc(C)cc2)cc1	-3.3	-18.9	0.1	5.1	100*	i	i	i	-1.04	-12.0
CC1c2cc3c(cc2CCN1C(=O)c1ccc(Cl)cc1)OCCCO3 (stereo not given)	16.2	-17.1	1.6	-0.4	25*	i	i	i	-1.04	-9.0
CCOc1ccc(Nc2cc(Nc3ccccc3OCC)nc(C=C(C#N)C#N)n2)cc1	3.5	-3.5	15.5*	5.3	i	i	i	i	-1.31	-2.5
Cc1ccc(CNC(=O)CSc2nc(=O)n3ccc(C)cc3n2)cc1	-5.0	6.4	-0.6	.	.	.	.	.	.	.
COc1ccc(CCNc2cc(N3CCN(C(=O)c4ccccc4F)CC3)ccc2[N+](=O)[O-])cc1OC	12.5	-3.8	0.8	5.1	25*	i	42.5%*	i	-0.846	-18.5
Cc1csc(SCC(=O)c2cc(C)n(Cc3cccs3)c2C)n1	9.0	8.4	5.0	0.4	100*	i	16.5%*	i	-1.26	-14.0
CCC1SC2=NC(C)=C(C(=O)OCC(C)C)C(/C=C/c3ccccc3OC)N2C1=O (stereo not given)	5.7	-9.2	1.0	5.2	100*	i	i	i	-1.13	-15.5
CCCc1cc(C(=O)N2CCN(c3ccc(C(F)(F)F)cn3)CC2)sc1C	-6.5	-2.8	4.3	4.1	100*	i	i	i	-1.25	-5.5
Cn1c2c(c(=O)n(C)c1=O)C(C(F)(F)F)(C(F)(F)F)N=C(c1ccc(Cl)cc1)N2	8.3	18.8	10.9	2.2	100*	i	42.0%*	i	-1.04	-32.0
Cc1nn(C)c(Cl)c1NC(=O)OCc1ccc(Cl)cc1Cl	-6.1	20.9	4.4	-1.7	25*	i	i	i	-0.79	-16.5
C#CCOCCOCCOCCNc1nc(N2CCN(C(=O)CCCCCCCCCCNC(=O)[C@H]([C@@H](C)CC)n3cc(CCCCCN)nn3)CC2)nc(N2CCN(C(=O)CCCCCCCCCCNC(=O)[C@@H]([C@H](C)CC)n3cc(CCCCCN)nn3)CC2)n1	.	.	.	5.2	i	.	.	.	.	.
CCOC(=O)C1CCN(c2nc(C)nc3c2oc2ccccc23)CC1	11.6	-11.3	1.4	1.1	i	i	.	.	.	.
COC(=O)c1ccc2nc(NC(=O)C3CCCCC3)sc2c1	-11.4	-9.3	0.1	2.1	i	i	.	.	.	.
COc1ccc(/C=C2\SC(=S)N(NS(=O)(=O)c3ccc(C)cc3)C2=O)c(OC)c1	-1.8	-2.9	5.2	3.5	25*	i	23.0%*	i	-0.993	-14.5
CC(C)(CC(=O)N1CCN(c2ccc(Cl)cc2)CC1)CC1=NS(=O)(=O)c2ccccc2N1	-2.5	10.6	4.5	4.3	25*	i	i	i	-1.1	-8.0
COc1cccc(Nc2ncnc3ccccc23)c1	-15.6	-3.5	0.7	1.9	i	i	.	.	.	.
CC(C)(C)c1ccc(C(=O)N2CCC2(C)C(=O)Nc2cnc3ccccc3c2)cc1 (stereo not given)	17.7	-12.5	0.8	.	.	.	.	.	.	.
CCN(C(=O)Cc1c(C(=O)O)[nH]c2ccccc12)c1cc(OC)ccc1OC	21.1	-9.1	0.9	0.2	100*	i	i	i	-1.07	-4.5
C=CCn1c(SCC(=O)c2cccs2)nc2sc(CC)cc2c1=O	16.9	-5.1	4.3	15.5	100*	i	64.5%*	i	-0.916	-16.5
CCOc1ccc(NC(=O)c2ccc3nccnc3c2)cc1	11.6	-5.9	2.0	0.5	i	i	.	.	.	.
O=C1NC(=O)C2(CCCCC2)N1	3.6	-6.5	0.1	.	.	i	.	.	.	.
COc1ccc(N2C(=O)CC(NCCNc3ccc([N+](=O)[O-])cn3)C2=O)cc1 (stereo not given)	23.1	-5.0	0.2	5.4	i	i	.	.	.	.
O=C(Nc1cccc(Cl)c1)c1ccc2sc([C@H]3C[C@H](O)[C@@H](CO)O3)nc2c1	13.7	-5.9	1.1	.	.	.	.	.	.	.
COc1ccc(OC)c(/C=C2\SC(=S)N(NS(=O)(=O)c3ccc(C)cc3)C2=O)c1	13.1	-0.3	-1.0	0.8	i	i	.	.	.	.
COc1ccc(OC)c(NC(=O)C(C)SCc2nc3sc(C)c(C)c3c(=O)[nH]2)c1 (stereo not given)	-13.5	9.5	-0.3	-1.9	.	i	.	.	.	.
SMILES	M1 PAM parental	CHO-K1 Ca antag	M1 ag parental	NTR1 agonist	ANO1 block	TMEM16A act	TMEM16A reconf	HEK293 Ca mobil	Parental YFP cnt	ClC-1 rat inh
Cc1cc(/C=N/n2cnnc2)c(C)n1-c1ccc(OCc2ccc(Cl)cc2)cc1	4.3	24.2*	8.6	11.6	100*	i	24.5%*	i	-1.07	-19.0
CCc1nc2c(OCc3ccc(Cl)cc3)cccn2c1N(C=O)Cc1ccc(OC)cc1	4.2	10.1	-0.1	.	.	.	.	.	.	.
COCCSc1nnc(NC(=O)COC)s1	1.6	-0.2	0.0	2.1	i	i	.	.	.	.
Cc1c(/C=N/NC(=O)c2ccc(O)cc2)c2ccccn2c1C(=O)c1ccc(F)cc1	3.4	1.5	1.7	6.0	i	i	.	.	.	.
Cn1nc(CC(=O)Nc2ccc3c(c2)OCCO3)c2ccccc2c1=O	-10.7	27.5*	11.8	-1.3	25*	i	i	i	-1.03	-11.5
Nc1c(C(=O)NCCc2ccccc2)nnn1Cc1ccccc1	7.5	4.5	0.3	1.5	i	i	i	i	-0.802	-4.0
Cc1ccc(C(=O)NC(=S)NNC(=O)c2ccc([N+](=O)[O-])cc2)cc1	16.5	-8.6	0.4	2.8	i	i	.	.	.	.
O=C(Oc1cccc(Nc2ncnc3ccccc23)c1)c1ccccc1Cl	0.6	24.7*	8.4	14.6	100*	i	18.0%*	i	-1.25	-11.5
